Experimental data published in PubChem BioAssay (NCATS).
Inconclusive results are not listed. Active and inactive are the calls of the source. The call rests on the fitted dose curve; in most records, active means well fitted curve in the direction sought with a large enough effect; inconclusive means small, poorly fitted or top-dose-only effect, or another doubt; inactive means no such curve, though single readings can be large; an effect the other way counts as inactive or inconclusive. *1 amine or outer side, *2 acyl side, *3 side chain or, on linkers, in order; H or OH if unused. Where a SMILES comes first, the peptide text is derived from it. Bridges are numbered along the chain shown (N, C = ends). [ ]: non-standard residue; d: D form. The star is where a group is joined. ξ: configuration not given here. ξhTyr(3S-OH,4S-OH,3'-OSO3H) = NC(C(=O)O)[C@H](O)[C@@H](O)c1ccc(O)c(OS(=O)(=O)O)c1; Orn(4R-OH,5R-OH) = O=C([C@H](C[C@@H](O)[C@@H](O)N[*:3])N[*:1])[*:2]; X2 = CCCCCOc1ccc(-c2cc(-c3ccc(C(=O)*)cc3)no2)cc1; X3 = C[C@H]1CN([*:1])C(C(=O)[*:2])[C@H]1O; ξGln(3R-OH) = NC(=O)C[C@@H](O)C(N)C(=O)O; ξPro(4R-OH) = O=C(O)C1C[C@@H](O)CN1; ξThr(3R) = C[C@@H](O)C(N)C(=O)O

Experiments:
[1] = biological target: Calcium and integrin-binding protein 1 (Homo sapiens) (UniProt Q99828); assay: Primary qHTS for Identification of Calcium Integrin Binding Protein 1 (CIB1) Competitor (AID 1508620);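 further: GST tagged CIB1 binding a fluorescein labelled alphaIIb integrin peptide tracer; top concentration of the series differs between compounds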
Sequence of Calcium and integrin-binding protein 1 (Homo sapiens) (Q99828 whole entry, looked up): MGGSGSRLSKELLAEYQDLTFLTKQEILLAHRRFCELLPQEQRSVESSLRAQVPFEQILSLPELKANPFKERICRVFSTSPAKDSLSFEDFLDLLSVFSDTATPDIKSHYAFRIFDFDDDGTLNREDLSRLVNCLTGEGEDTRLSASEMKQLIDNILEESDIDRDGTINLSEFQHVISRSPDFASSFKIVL
Procedure, shortened: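 Fluorescence polarization competition: CIB1-GST (1 uM final) preincubated with compound 15 min at room temperature, then FITC-labeled alphaIIb peptide (100 nM final) added for another 15 min. Polarization read at Ex 480/Em 540.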

[2] = Primary qHTS for inhibitors of nuclear receptor binding SET domain protein 2 (NSD2) in an isogenic RCH-ACV NSD2 p.E1099K mutant (9B) (AID 1645876); further: nearly all actives have a fitted effect of over 70% in size
[3] = Primary qHTS for inhibitors of nuclear receptor binding SET domain protein 2 (NSD2) in an RCH-ACV wild type WT cells (2C) (AID 1645877); further: nearly all actives have a fitted effect of over 70% in size
On the % scale 0 is the no-effect control and ±100 the full control effect.

O=C(O)CCc1cccc(O)c1O[C@@H]1O[C@H](CO)[C@@H](O)[C@H](O)[C@H]1O
inactive: Potency [1] | Potency [2] | Potency [3]

CC1(O)CCC2C(C3C1CCC3(C)O)C2(C)C (centres undefined)
inactive: Potency [1] | Potency [2] | Potency [3]

CC1=C(C)C(=O)OC(C(C)C2C(O)CC3C4C5OC5C5(O)CC(OC6OC(CO)C(OC7OC(C)C(O)C(O)C7O)C(O)C6O)CC(O)C5(C)C4CCC32C)C1 (centres undefined)
inactive: Potency [1] | Potency [2] | Potency [3]

CC(=O)OCC1=CCC2C(C)(C)CCCC2(C)C12CCC(C)(CC(=O)O)O2 (centres undefined)
inactive: Potency [1] | Potency [2] | Potency [3]

CC(=O)O[C@@H]1[C@@H](O)[C@H](C)O[C@@H](O[C@H]2[C@@H]3C=CO[C@@H](O[C@@H]4O[C@H](CO)[C@@H](O)[C@H](O)[C@H]4OC(C)=O)[C@@H]3[C@@]3(CO)O[C@@H]23)[C@@H]1OC(=O)/C=C/c1ccc(O)cc1
inactive: Potency [1] | Potency [2] | Potency [3]

COc1cc(C(O)C2COC(c3ccc(OC4OC(CO)C(O)C(O)C4O)c(OC)c3)C2CO)ccc1O (centres undefined)
inactive: Potency [1] | Potency [2] | Potency [3]

NC[C@@H]1O[C@@H](O[C@@H]2[C@@H](O[C@@H]3O[C@H](CO)[C@@H](O)[C@H]3O)[C@H](O)[C@@H](N)C[C@H]2N)[C@@H](N)[C@H](O)[C@H]1O
inactive: Potency [1] | activity change, negative = viability loss [2] 4.31% [at 9.23 µM] | outcome [3] inactive [at 9.23 µM]

C=C1CC23CC(=O)C4C(CO)(CO)CCCC4(C)C2CCC1C3 (centres undefined)
inactive: Potency [1] | Potency [2] | Potency [3]

O=C(Cc1ccccc1)OC[C@H]1O[C@H](O[C@H]2O[C@H](CO)[C@@H](O)[C@H](O)[C@H]2O)[C@H](O)[C@@H](O)[C@@H]1O
inactive: Potency [1] | Potency [2] | Potency [3]

CC(C)=CCC/C(C)=C/CO[C@@H]1O[C@H](CO[C@@H]2O[C@@H](CO)[C@H](O)[C@H]2O)[C@@H](O)[C@H](O)[C@H]1O
inactive: Potency [1] | Potency [2] | Potency [3]

COc1ccc([C@H]2OC[C@H]3[C@@H]2CO[C@@H]3c2ccc(O[C@@H]3O[C@H](CO)C(O)[C@H](O)[C@H]3O)c(OC)c2)cc1OC (some centres undefined)
inactive: Potency [1] | Potency [2] | Potency [3]

C[C@@H]1O[C@@H](O[C@H]2[C@@H]3C=CO[C@@H](O[C@@H]4O[C@H](CO)[C@@H](O)[C@H](O)[C@H]4O)[C@@H]3[C@@]3(CO)O[C@@H]23)[C@H](O)[C@H](OC(=O)/C=C/c2ccc(O)cc2)[C@H]1OC(=O)/C=C/c1ccc(O)cc1
inactive: Potency [1] | Potency [2] | Potency [3]

CC(C)C[C@H](NC(=O)[C@@H]1O[C@H]1C(=O)O)C(=O)NCCCCN=C(N)N
inactive: Potency [1] | Potency [2] | Potency [3]

COc1cc(-c2ccc(O)cc2)c(OC)c(O)c1C1=CC(=O)OC1CC(=O)O (centres undefined)
inactive: Potency [1] | Potency [2] | Potency [3]

COC(=O)C1=CO[C@@H](O[C@@H]2O[C@H](CO)[C@@H](O)[C@H](O)[C@H]2O)[C@@H]2C(C)CC(=O)[C@]12O (some centres undefined)
inactive: Potency [1] | Potency [2] | Potency [3]

O=C(O)C1(c2ccc(-c3ccc(Cl)c(Cl)c3)c(F)c2)CC1
inactive: Potency [1] | Potency [2] | Potency [3]

COC(=O)c1cc(OC)cc(OC)c1C(=O)c1c(OC)cc2c(c1O)C1CCC(O)C(C)(O2)O1 (centres undefined)
inactive: Potency [1] | Potency [2] | Potency [3]

Cc1cn2cc(CC(=O)N3CCC4(CC3)CN(Cc3ccc(-n5nccn5)cc3Cl)C4)nc2s1
inactive: Potency [1] | Potency [2] | Potency [3]

O=C(O)c1cc(O[C@@H]2O[C@H](CO)[C@@H](O)[C@H](O)[C@H]2O)ccc1O
inactive: Potency [1] | Potency [2] | Potency [3]

C=C(C)[C@@H]1CC[C@]2(C)CC[C@]3(C)C(CCC4[C@@]5(C)CC[C@H](O)C(C)(C)C5CC[C@]43C)C12 (some centres undefined)
inactive: Potency [1] | Potency [2] | Potency [3]

CC(=O)OC[C@@]12C(=O)C[C@@H](C)[C@]3(C[C@@H](c4ccoc4)OC3=O)[C@H]1CC[C@H](OC(C)=O)[C@]21CO1
inactive: Potency [1] | Potency [2] | Potency [3]

CC(=O)OC1CCC2(C)C(CCC3(C)C2CC=C2C4CC(C)(C)CCC4(C)CCC23C)C1(C)C(=O)O (centres undefined)
inactive: Potency [1] | Potency [2] | Potency [3]

C=C1C(O)CC2C(C(=O)O)=COC(O[C@@H]3O[C@H](COC(=O)c4ccc(O)cc4)[C@@H](O)[C@H](O)[C@H]3O)C12 (some centres undefined)
inactive: Potency [1] | Potency [2] | Potency [3]

COC(=O)C1(C)CCCC2(C)c3ccc(C(C)C)cc3C(O)C(O)C12 (centres undefined)
inactive: Potency [1] | Potency [2] | Potency [3]

CC(=O)OC/C(=C/C(=O)O)CC[C@@H]1C(C)=CC(=O)[C@@H]2C(C)(C)CCC[C@@]12C
inactive: Potency [1] | Potency [2] | Potency [3]

C[C@@H]1O[C@@H](OC[C@H]2O[C@@H](OCc3ccccc3)[C@H](O)[C@@H](O)[C@@H]2O)[C@H](O)[C@H](O)[C@H]1O
inactive: Potency [1] | Potency [2] | Potency [3]

CC(C)=CC[C@H]1O[C@]2(O)C([C@H]3CCC4[C@@]5(C)CC[C@H](O[C@@H]6O[C@H](CO)[C@H](O)[C@H](O[C@@H]7O[C@H](CO)[C@@H](O)[C@H](O)[C@H]7O)[C@H]6O[C@@H]6O[C@@H](C)[C@H](O)[C@@H](O)[C@H]6O)C(C)(C)C5CC[C@@]4(C)[C@]3(C)[C@H]2O)[C@@]1(C)O (some centres undefined)
inactive: Potency [1] | activity change, negative = viability loss [2] -8.31% [at 9.23 µM] | activity change, negative = cell killing [3] -7.27% [at 9.23 µM]

O=C(OCC1=C[C@@H](O)[C@@H]2C=CO[C@@H](O[C@@H]3O[C@H](CO)[C@@H](O)[C@H](O)[C@H]3O)[C@H]12)c1ccc(O)cc1
inactive: Potency [1] | Potency [2] | Potency [3]

C=C(C(=O)O)[C@@H]1CC[C@@]2(C)CC[C@@H](O)C(=C)C2C1 (some centres undefined)
inactive: Potency [1] | Potency [2] | Potency [3]

O=C(/C=C/c1ccc(O)cc1)O[C@H]1[C@H](OC2CCCCC2O)O[C@H](CO)[C@@H](O)[C@@H]1O (some centres undefined)
inactive: Potency [1] | Potency [2] | Potency [3]

CC(=O)OC[C@]12[C@H](OC(C)=O)[C@H](OC(=O)c3ccccc3)[C@@H]3[C@@H](OC(C)=O)[C@]1(OC3(C)C)[C@H](C)C[C@H](OC(=O)c1ccccc1)[C@@H]2OC(=O)c1ccccc1
inactive: Potency [1] | Potency [2] | Potency [3]

CC(C)(O)c1ccc2c(c1)C(=O)C[C@H]1[C@](C)(C(=O)O)CCC[C@]21C
inactive: Potency [1] | Potency [2] | Potency [3]

C=C(C(=O)O)C1CC(O)C2(C)CCCC(C)(O)C2C1 (centres undefined)
inactive: Potency [1] | Potency [2] | Potency [3]

CC(=O)c1c(C)cccc1O[C@@H]1O[C@H](CO)[C@@H](O)[C@H](O)[C@H]1O
inactive: Potency [1] | Potency [2] | Potency [3]

CCCCCOc1ccc(-c2cc(-c3ccc(C(=O)N[C@H]4C[C@@H](O)[C@@H](O)NC(=O)C5[C@@H](O)[C@@H](C)CN5C(=O)C([C@H](O)CC(N)=O)NC(=O)C([C@H](O)[C@@H](O)c5ccc(O)c(OS(=O)(=O)O)c5)NC(=O)C5C[C@@H](O)CN5C(=O)C([C@@H](C)O)NC4=O)cc3)no2)cc1 (stereo partly drawn) (X2-[Orn(4R-OH,5R-OH)][ξThr(3R)][ξPro(4R-OH)][ξhTyr(3S-OH,4S-OH,3'-OSO3H)][ξGln(3R-OH)][X3]; lactam 1-C)
inactive: Potency [1] | Potency [2] | Potency [3]

CC(=O)OC1CC(C(C)(C)O)OC2CCC3(C)OC4=C(C(=O)C=C5C(C)C(OC(C)=O)C6(C)C(C)OC546)C(O)C3C12C (centres undefined)
inactive: Potency [1] | Potency [2] | Potency [3]

CCC(C)C(=O)OC[C@H]1O[C@H](O[C@H]2O[C@H](CO)[C@@H](O)[C@H](O)[C@H]2O)[C@H](O)[C@@H](O)[C@@H]1O (some centres undefined)
inactive: Potency [1] | Potency [2] | Potency [3]

CCC(C)/C=C(C)/C=C/C1=CC2=C(Cl)C(=O)C(C)(OC(C)=O)C(=O)C2=CN1C(CCCN=C(N)N)C(=O)O (centres undefined)
inactive: Potency [1] | Potency [2] | Potency [3]

O=C(OC[C@H]1O[C@H](O[C@H]2CO[C@H](CO)[C@@H](O)[C@@H]2O)[C@H](O)[C@@H](O)[C@H]1O)c1ccccc1
inactive: Potency [1] | Potency [2] | Potency [3]

CC1=C(CO)C2(C)CCCC(C)(C)C2C(O)C1O (centres undefined)
inactive: Potency [1] | Potency [2] | Potency [3]

C[C@@H]1O[C@@H](OC(=O)Cc2ccccc2)[C@H](O)[C@H](O)[C@H]1O
inactive: Potency [1] | Potency [2] | Potency [3]

CC[C@H]1OC(=O)[C@H](C)[C@@H](O[C@H]2C[C@@](C)(OC)[C@@H](O)[C@H](C)O2)C(C)[C@@H](O[C@@H]2O[C@H](C)C[C@H](N(C)C)[C@H]2O)[C@](C)(O)C[C@@H](C)CN(C)[C@H](C)[C@@H](O)[C@]1(C)O (some centres undefined)
inactive: Potency [1] | Potency [2] | Potency [3]

C[C@@H]1O[C@@H](O[C@H]2[C@H](O[C@H]3[C@H](O[C@H]4CC[C@@]5(C)C(CC[C@]6(C)C5CC=C5[C@@H]7CC(C)(C)C[C@@H](O)[C@]7(C)CC[C@]56C)[C@@]4(C)CO)O[C@H](C(=O)O)[C@@H](O)[C@@H]3O)O[C@H](C(=O)O)[C@H](O)[C@@H]2O)[C@H](O)[C@H](O)[C@H]1O (some centres undefined)
inactive: Potency [1] | activity change, negative = viability loss [2] 4.66% [at 9.23 µM] | activity change, negative = cell killing [3] 2.89% [at 9.23 µM]

CC(=O)NC1CC(=O)C23C(=O)NC(Cc4c[nH]c5ccccc45)C2C(C)=C(C)C(O)C3/C=C/CC(C)/C=C(/C)C(O)C1O (centres undefined)
inactive: Potency [1] | Potency [2] | Potency [3]

CC(C)(O)C(O)C(=O)OCc1ccc(O[C@@H]2O[C@H](CO)[C@@H](O)[C@H](O)[C@H]2O)cc1 (some centres undefined)
inactive: Potency [1] | Potency [2] | Potency [3]

OC[C@@]1(O)CO[C@@H](OC[C@H]2O[C@@H](OCc3ccccc3)[C@H](O)[C@@H](O)[C@@H]2O)[C@@H]1O
inactive: Potency [1] | Potency [2] | Potency [3]

CC(=O)c1ccc(O[C@@H]2O[C@H](CO[C@@H]3OC[C@@H](O)[C@H](O)[C@H]3O)[C@@H](O)[C@H](O)[C@H]2O)cc1
inactive: Potency [1] | Potency [2] | Potency [3]

CC1(C)OC(=O)C=C[C@@]2(C)C1CC(=O)[C@]1(C)C2CC[C@@]2(C)[C@H](c3ccoc3)OC(=O)[C@H]3O[C@]321 (some centres undefined)
inactive: Potency [1] | Potency [2] | Potency [3]
